In PubChem BioAssay:
Calls of active or inactive are those of the source. Unless noted, no rule for the calls is given here.

How the values were obtained:
[1] = anti-His antibody binders, primary screen, artefact control for SMM control protein annotation, biochemical, small-molecule microarray, 635 nm fluorescence (AID 1128); conditions: anti-His Alexa647 antibody binding, higher = more signal;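 also: score merges feature fluorescence with signal-to-noise for each printed compound spot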
[2] = tested on: Human papillomavirus type 1a E7 protein (residues 1-88); experiment: HPV1a E7 small-molecule binders, primary screen, biochemical, small-molecule microarray, residues 1-88, 635 nm (AID 1129); conditions: small-molecule microarray binding, fluorescence 635 nm; higher = more signal
[3] = target: Focal adhesion kinase 1 (Homo sapiens) (UniProt Q05397); experiment: small-molecule microarray binders of FAK, primary screen, biochemical, 635/667 nm fluorescence, BSA, DTT (AID 1130); conditions: PTK2 binding, 635 nm fluorescence, higher = more signal;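 also: composite of spot emission at 667 nm and signal to noise over triplicate slides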
[4] = tested on: Fibrinogen (Alexa647-labelled); experiment: fibrinogen binders on compound microarrays, profiling panel, artefact control for SMM control-protein annotation, biochemical, small-molecule microarray, 635/667 nm fluorescence (AID 1131); conditions: fibrinogen-A647 binding fluorescence, higher = more signal;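 also: z-score merges 667 nm fluorescence with per-spot signal-to-noise over triplicate slides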
[5] = target: Follistatin (Homo sapiens) (UniProt P19883); experiment: follistatin binders on small-molecule microarrays, primary screen, biochemical, small-molecule microarray, 635/667 nm fluorescence (AID 1132); conditions: FST binding, 635 nm fluorescence, higher = more signal
[6] = target: Fibroblast growth factor 2 (Homo sapiens) (UniProt P09038); experiment: FGF2 binders on small-molecule microarrays, primary screen, biochemical, small-molecule microarray, 635/667 nm fluorescence (AID 1133); conditions: small-molecule microarray binding, FGF2, fluorescence 635/667; higher = more signal
[7] = mitochondrial membrane potential change in A549 cells, profiling panel, cell-based, JC-1 fluorescence, basal, 24 h, 100 nL (AID 1138); conditions: higher = more signal;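 also: A549 lung adenocarcinoma cells under basal conditions with no added stimulus; test concentration not given here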
Lefty1 = Lefty1 binders on small-molecule microarrays, primary screen, biochemical, small-molecule microarray, 635/667 nm fluorescence (AID 1139); conditions: small-molecule microarray binding, fluorescence 635/667; higher = more signal
[8] = tested on: wheat germ agglutinin (Triticum aestivum), Alexa647-labelled; experiment: wheat germ agglutinin binders on compound microarrays, profiling panel, artefact control for SMM control-protein annotation, biochemical, small-molecule microarray, 635/667 nm fluorescence (AID 1140); conditions: WGA-A647 binding, 635 nm fluorescence, higher = more signal;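 also: score merges 667 nm feature emission with signal to noise over triplicate slides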
[9] = target: Luciferin 4-monooxygenase (Photinus pyralis) (UniProt P08659); experiment: firefly luciferase enzyme inhibitors, primary screen, biochemical, luminescence, purified enzyme, 2006 set (AID 1141); conditions: SteadyGlo luminescence, 30 min, higher = more signal, called active from +8 up or from −8 down;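 also: cell-free assay with purified firefly luciferase at 100 ng per well in PBS; test concentration not given here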
[10] = tested on: Wnt5a (protein binding on small-molecule microarray); experiment: Wnt5a binders on small-molecule microarray, primary screen, biophysical, 635/667 nm fluorescence (AID 1142); conditions: 635 nm fluorescence, higher = more signal;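 also: fluorescence read at 667 nm with signal to noise per printed feature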
[11] = cell viability in Huh7 cells, primary screen, cytotoxicity control for HCV replication inhibitor project, CellTiter-Glo luminescence, basal, 48 h (AID 1143); conditions: Huh7 HCV replicon, higher = more signal, called active from +8 up or from −8 down;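 also: Huh7 hepatoma cells carrying a hepatitis C replication reporter with no stimulus; test concentration not given here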
[12] = P. aeruginosa biofilm formation inhibitors, primary screen, PAO1 strain, BacTiter-Glo luminescence, LB-PBS (AID 1144); conditions: 12 h, higher = more signal
[13] = CREB reporter modulators without forskolin, primary screen, cell-based, PC12, CRE-LacZ reporter, unstimulated (AID 1145); conditions: no forskolin, luminescence, 4.5 h, higher = more signal, called active from +8 up or from −8 down
[14] = CREB reporter modulators under forskolin, primary screen, cell-based, PC12, CRE-LacZ reporter, forskolin-stimulated (AID 1146); conditions: luminescence, 4.5 h, higher = more signal, called active from +8 up or from −8 down;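 also: PC12 cells with 6xCRE LacZ reporter stimulated by forskolin 10 µM; beta-galactosidase reporter signal reflecting CREB driven transcription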
[15] = target: Streptavidin (Streptomyces avidinii) (UniProt P22629); experiment: streptavidin binders on small-molecule microarray, primary screen, artefact control for SMM compound annotation, biophysical, 635/667 nm fluorescence (AID 1147); conditions: streptavidin binding, higher = more signal;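 also: signal reflects streptavidin binding to arrayed compounds as a control protein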
[16] = small-molecule binders of probe aInhba, primary screen, biochemical, small-molecule microarray, 635/667 nm fluorescence (AID 1148); conditions: higher = more signal;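 also: score merges 667nm spot fluorescence with signal-to-noise for antibody binding to printed compounds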
Torsin-1A (Homo sapiens) [17] = target: Torsin-1A (Homo sapiens) (UniProt O14656); experiment: torsin A binders from cell lysate, primary screen, small-molecule microarray, wild-type, 635/667 nm (AID 1149); conditions: COS7 hTOR1A-WT lysate, 635 nm fluorescence, higher = more signal
Torsin-1A (Homo sapiens) [18] = target: Torsin-1A (Homo sapiens) (UniProt O14656); experiment: small-molecule binders of mutant TOR1A in lysate, primary screen, cell lysate, small-molecule microarray, COS7 lysate, 635/667 nm fluorescence (AID 1150); conditions: COS7 hTOR1A mutant lysate, 635 nm fluorescence, higher = more signal;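 also: score pools 667 nm emission and signal to noise measuring lysate protein binding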
[19] = tested on: Sonic hedgehog protein (Shh); experiment: small-molecule binders of Shh protein, primary screen, biochemical, small-molecule microarray, 635/667 nm fluorescence (AID 1151); conditions: small-molecule microarray binding, 635 nm fluorescence; higher = more signal;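 also: Shh protein binding to compounds spotted on small-molecule microarray slides; score combines spot fluorescence intensity with signal-to-noise across triplicate slides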

Torsin-1A (Homo sapiens), sequence (O14656 whole entry, looked up): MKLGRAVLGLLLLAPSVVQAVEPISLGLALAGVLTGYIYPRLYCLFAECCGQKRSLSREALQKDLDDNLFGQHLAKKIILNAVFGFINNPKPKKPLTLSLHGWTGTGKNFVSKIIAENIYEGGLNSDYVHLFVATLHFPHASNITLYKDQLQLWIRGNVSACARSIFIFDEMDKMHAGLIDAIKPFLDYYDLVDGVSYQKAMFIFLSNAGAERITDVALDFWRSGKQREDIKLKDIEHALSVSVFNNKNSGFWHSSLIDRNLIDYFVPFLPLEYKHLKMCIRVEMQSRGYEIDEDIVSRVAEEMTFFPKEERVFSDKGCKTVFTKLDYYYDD
Luciferin 4-monooxygenase (Photinus pyralis), sequence (P08659 whole entry, looked up): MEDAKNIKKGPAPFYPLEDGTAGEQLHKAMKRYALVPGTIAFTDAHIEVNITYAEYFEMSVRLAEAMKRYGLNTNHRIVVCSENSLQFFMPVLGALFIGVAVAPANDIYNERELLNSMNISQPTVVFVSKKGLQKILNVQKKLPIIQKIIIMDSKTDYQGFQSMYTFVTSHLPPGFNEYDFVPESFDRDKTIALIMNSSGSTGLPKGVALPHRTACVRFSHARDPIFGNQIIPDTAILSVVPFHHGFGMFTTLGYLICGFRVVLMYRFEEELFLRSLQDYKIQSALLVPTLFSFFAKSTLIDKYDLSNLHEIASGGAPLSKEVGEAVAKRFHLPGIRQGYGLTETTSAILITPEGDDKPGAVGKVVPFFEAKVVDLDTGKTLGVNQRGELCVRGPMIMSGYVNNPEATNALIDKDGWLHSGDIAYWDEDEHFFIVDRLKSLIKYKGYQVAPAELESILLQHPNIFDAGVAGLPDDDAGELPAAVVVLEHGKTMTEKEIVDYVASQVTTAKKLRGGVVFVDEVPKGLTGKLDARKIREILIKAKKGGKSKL
Fibroblast growth factor 2 (Homo sapiens), sequence (P09038 whole entry, looked up): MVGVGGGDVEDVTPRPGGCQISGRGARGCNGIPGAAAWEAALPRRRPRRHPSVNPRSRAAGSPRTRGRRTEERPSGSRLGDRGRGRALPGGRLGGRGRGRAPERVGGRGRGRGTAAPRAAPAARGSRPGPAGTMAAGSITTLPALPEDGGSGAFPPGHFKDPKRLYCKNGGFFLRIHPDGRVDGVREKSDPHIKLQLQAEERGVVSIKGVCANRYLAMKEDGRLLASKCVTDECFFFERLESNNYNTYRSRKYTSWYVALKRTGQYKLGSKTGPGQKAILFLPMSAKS
Streptavidin (Streptomyces avidinii), sequence (P22629 whole entry, looked up): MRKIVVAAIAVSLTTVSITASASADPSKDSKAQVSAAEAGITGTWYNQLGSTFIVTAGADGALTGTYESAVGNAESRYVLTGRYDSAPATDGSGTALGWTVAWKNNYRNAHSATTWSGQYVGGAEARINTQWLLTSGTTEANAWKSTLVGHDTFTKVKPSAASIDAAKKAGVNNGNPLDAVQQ
Focal adhesion kinase 1 (Homo sapiens), sequence (Q05397 whole entry, looked up): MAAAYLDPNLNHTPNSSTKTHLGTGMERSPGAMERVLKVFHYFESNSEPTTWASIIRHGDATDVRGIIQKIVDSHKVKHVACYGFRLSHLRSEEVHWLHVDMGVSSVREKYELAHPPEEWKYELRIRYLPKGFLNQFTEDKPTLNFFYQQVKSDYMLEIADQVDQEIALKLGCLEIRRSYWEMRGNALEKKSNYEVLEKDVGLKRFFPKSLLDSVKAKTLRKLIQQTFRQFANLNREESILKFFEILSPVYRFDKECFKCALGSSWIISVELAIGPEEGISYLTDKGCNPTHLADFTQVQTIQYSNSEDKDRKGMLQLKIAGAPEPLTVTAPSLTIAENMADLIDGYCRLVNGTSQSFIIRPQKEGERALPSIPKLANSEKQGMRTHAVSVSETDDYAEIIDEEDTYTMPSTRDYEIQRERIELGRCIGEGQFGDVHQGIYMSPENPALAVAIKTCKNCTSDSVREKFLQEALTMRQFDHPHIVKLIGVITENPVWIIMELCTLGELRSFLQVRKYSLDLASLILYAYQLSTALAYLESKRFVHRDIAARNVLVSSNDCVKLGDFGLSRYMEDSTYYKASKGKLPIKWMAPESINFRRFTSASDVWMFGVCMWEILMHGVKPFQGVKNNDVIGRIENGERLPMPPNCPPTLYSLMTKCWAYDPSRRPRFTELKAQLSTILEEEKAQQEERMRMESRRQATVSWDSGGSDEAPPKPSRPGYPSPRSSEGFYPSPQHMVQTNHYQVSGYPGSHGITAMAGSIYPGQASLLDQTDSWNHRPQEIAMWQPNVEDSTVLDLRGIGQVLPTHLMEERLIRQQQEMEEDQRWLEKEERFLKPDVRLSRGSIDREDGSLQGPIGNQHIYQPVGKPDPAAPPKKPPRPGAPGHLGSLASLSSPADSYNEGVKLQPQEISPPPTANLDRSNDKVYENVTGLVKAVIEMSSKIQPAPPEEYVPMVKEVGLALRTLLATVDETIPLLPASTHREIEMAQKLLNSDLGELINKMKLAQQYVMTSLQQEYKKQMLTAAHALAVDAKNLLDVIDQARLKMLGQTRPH
Follistatin (Homo sapiens), sequence (P19883 whole entry, looked up): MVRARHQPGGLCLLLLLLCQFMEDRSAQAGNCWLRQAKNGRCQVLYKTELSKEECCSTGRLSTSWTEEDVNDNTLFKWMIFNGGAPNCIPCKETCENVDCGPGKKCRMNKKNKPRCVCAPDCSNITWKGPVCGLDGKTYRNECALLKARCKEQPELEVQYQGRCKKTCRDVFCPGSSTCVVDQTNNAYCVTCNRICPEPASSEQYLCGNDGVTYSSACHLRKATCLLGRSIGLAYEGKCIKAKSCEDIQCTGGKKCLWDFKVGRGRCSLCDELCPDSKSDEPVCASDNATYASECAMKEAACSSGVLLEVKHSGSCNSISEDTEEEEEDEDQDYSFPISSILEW

SMILES | composite z-score [1] | composite z-score [2] | composite z-score [3] | composite z-score [4] | composite z-score [5] | composite z-score [6] | z-score [7] | composite z-score (Lefty1) | composite z-score [8] | z-score [9] | composite z-score [10] | z-score [11] | z-score [12] | z-score [13] | z-score [14] | composite z-score [15] | composite z-score [16] | composite z-score (Torsin-1A (Homo sapiens) [17]) | composite z-score (Torsin-1A (Homo sapiens) [18]) | composite z-score [19]
CO[C@H]1O[C@H](CO)[C@@H](OC(=O)CCc2ccccc2)[C@H](OC(=O)c2cc3ccccc3[nH]2)[C@H]1OC(=O)c1cc2ccccc2[nH]1 | 1.37 | 1.01 | 0.332 | 0.824 | 1.26 | 1.31 | -0.201 | 0.845 | 0.726 | -0.105 (inactive) | 0.156 | -5.71 (inactive) | -1.99 (inactive) | -1.28 (inactive) | -1.2 (inactive) | -0.0944 | 0.0391 | 0.71 | 0.913 | 0.832
COc1ccc(C#Cc2ccc3c(c2)[C@]2(C(=O)N3)[C@H](C(=O)Nc3nc4ccccc4s3)[C@H]3C(=O)O[C@H](c4ccccc4)[C@H](c4ccccc4)N3[C@@H]2c2ccccc2OCCO)cc1 | 0.395 | 1.1 | 0.446 | 0.969 | 1.16 | 0.0821 | -1.98 | 0.262 | 0.371 | -0.364 (inactive) | 0.189 | -4.68 (inactive) | -0.939 (inactive) | -0.788 (inactive) | -0.369 (inactive) | 0.689 | 0.0569 | 0.076 | 0.0705 | 0.912
COCCOC(=O)N1C(=O)[C@@]2(c3cc(C#CCNC(N)=O)ccc31)[C@H](c1ccc(OCCO)cc1)N1[C@H](c3ccccc3)[C@H](c3ccccc3)OC(=O)[C@H]1[C@@H]2C(N)=O | 1.11 | 1.14 | 0.31 | 0.663 | 0.926 | 0.258 | -0.405 | 0.43 | 0.673 | -1.83 (inactive) | 0.428 | 0.0121 (inactive) | 0.529 (inactive) | 0.228 (inactive) | -0.304 (inactive) | 0.947 | -0.0131 | 0.304 | 0.406 | 1.44
COc1ccc([Si](C)(C)[C@H]2[C@H](CC(=O)N3CCC[C@H]3CO)O[C@@]3(C(=O)N(Cc4ccc(N5CCC5=O)cc4)c4ccccc43)[C@@H]2C)cc1 | 1.54 | 1.19 | 0.559 | 0.898 | 1.35 | 1.73 | 1.51 | 1.56 | 0.211 | -0.509 (inactive) | 0.699 | -5.51 (inactive) | 0.0292 (inactive) | 0.18 (inactive) | -0.404 (inactive) | 0.39 | -0.0523 | 1.1 | 0.43 | 1.77
CN1C=C(C(=O)OCCS(C)(=O)=O)C(C(=O)OCCS(C)(=O)=O)=CC(c2ccc(CO)cc2)=CC1c1cccs1 (stereo not given) | 1.48 | 0.577 | 0.0037 | 0.983 | 0.793 | 0.509 | 2.1 | 0.644 | 0.21 | -1.63 (inactive) | 0.0466 | -1.3 (inactive) | 0.637 (inactive) | 2.34 (inactive) | -1.45 (inactive) | 1.42 | 0.0659 | 0.579 | 0.713 | 0.929
